The record followed here is PubChem BioAssay (NCATS).

In one test the test system is PA-1. As to the kind of experiment: Primary qHTS to identify gynecologic anti-cancer compounds using libraries of approved drugs and bioactive compounds (AID 1345084). Further: nearly all actives have a fitted effect of over 55% in size. Particulars: Gynecologic cancer cell panel viability, ATPlite luminescence, 48 h; series mostly up to 57.5 µM. The procedure, abridged:
(§1)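 Cells, 1,000 per well, were allowed to settle for 16 h at 37 C before compound addition. Five concentrations were tested for 48 h, and viability was read by ATPlite luminescence after 15 min at room temperature.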
For orientation: In qHTS, concentration-response curves come from the screen itself.

The next test deals with SKOV3. The description is as above. Particulars: Gynecologic cancer cell panel viability, ATPlite luminescence, 48 h; series mostly up to 57.5 µM. An outline of the steps:
as §1
(Cellular ATP, detected with luciferase, serves as a proxy for viable cell number.)

In another test the test system is Tov-21-G. The test is described as above. Particulars: Gynecologic cancer cell panel viability, ATPlite luminescence, 48 h; series mostly up to 57.5 µM. The procedure, abridged:
as §1

The test system of another test is Tov112D. The test is described as above. Particulars: Gynecologic cancer cell panel viability, ATPlite luminescence, 48 h; series mostly up to 57.5 µM. The procedure, abridged:
as §1

Test [1] is described as follows: Drug repurposing screens with cells derived from glioblastoma tumor samples (AID 1345199). Further: nearly all actives have a fitted effect of over 40% in size. Further: potency means the concentration at half of the fitted maximal effect. Particulars: GBM patient neurospheres viability, ATP luminescence, 48 h. The procedure, abridged: (§2)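 Four patient lines of CD133+ GBM neurospheres were screened at several concentrations; hits were retested in those lines plus three slower-growing GBM lines, using 48-hour treatment and ATP-based viability.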

For the next test, the system named is astro. The test is described as above. Particulars: viability, ATP luminescence, 48 h; series mostly up to 45.9 µM. An outline of the steps: as §2
[2] abbreviates: at 45.9 µM (top of the series), tumour line B.
The mark [3] stands for this setting: at 45.9 µM (top of the series), tumour line D.
Setting [4] is: at 46 µM (top of the series), tumour line A.
[5] abbreviates: at 46.1 µM (top of the series), tumour line C.
Where [6] appears, read: at 20 µM (top of the series), tumour line C.
The mark [7] stands for this setting: at 21.2 µM (top of the series), tumour line B.
Where [8] appears, read: at 21.2 µM (top of the series), tumour line D.
[9] abbreviates: at 21.3 µM (top of the series), tumour line A.

Records with an inconclusive call do not appear. Some compounds were tested as several samples or in several runs, with calls that do not always agree. Values without a mark were called inactive. Activity calls are given as the source filed them. The call rests on the fitted dose curve; in most records, active means well fitted curve in the direction sought with a large enough effect; inconclusive means small, poorly fitted or top-dose-only effect, or another doubt; inactive means no such curve, though single readings can be large; an effect the other way counts as inactive or inconclusive.
On the % scale 0 is the no-effect control and ±100 the full control effect.

Take `C#CCN(C)CCCOc1ccc(Cl)cc1Cl`: the Potency entry in the test on PA-1, in the test on SKOV3, with Tov-21-G, in the test on Tov112D and with astro was “inactive” throughout. In addition, the activity, negative = cell killing was -0.374% in test [1] (setting [2]), -15.7% in test [1] (setting [3]), -39.4% in test [1] (setting [4]) and -14.2% in test [1] (setting [5]).

On to `C[C@@H](O)[C@H]1C(=O)N2C(C(=O)O)=C(SCCN=CN)C[C@H]12`, for which the Potency entry in the test on PA-1, in the test with SKOV3, in the test on Tov-21-G, with Tov112D and in the test with astro was “inactive” each time. Further, the activity, negative = cell killing in test [1] (setting [6]) was -11.4%; in test [1] (setting [7]) it was -16.2%; in test [1] (setting [8]) it was -8.7%; in test [1] (setting [9]), -14.5%.

Regarding `CCO/C([O-])=N/c1c[n+](N2CCOCC2)no1`, the Potency result in the test on PA-1, with SKOV3, in the test on Tov-21-G, in the test on Tov112D and in the test on astro was “inactive” each time. For the same compound, the activity, negative = cell killing was -6.76% in test [1] (setting [6]), -3.07% in test [1] (setting [7]), -1.62% in test [1] (setting [8]) and -22.7% in test [1] (setting [9]).

As for `NCCCNCCSP(=O)(O)O`, the activity change, negative = cytotoxicity was 1.25% [at 11.6 µM] with PA-1, 19.8% [at 11.6 µM] in the test on SKOV3, -2.2% [at 11.6 µM] in the test on Tov-21-G and 1.24% [at 11.6 µM] with Tov112D. Besides, the activity, negative = cell killing in test [1] (setting [2]) was -11.7%; in test [1] (setting [3]), -3.44%; in test [1] (setting [4]), -3.51%; in test [1] (setting [5]) it was 0.364%. Further, in the test with astro, the Potency result is “inactive”.

Consider `COC(=O)[C@@H](N)Cc1ccc(O)c(O)c1`, for which the Potency entry in the test with PA-1, in the test with SKOV3, with Tov-21-G and in the test with Tov112D was “inactive” in each case.

In the case of `CC(=O)Oc1cc(C(C)C)c(OCCN(C)C)cc1C`, the Potency entry in the test with PA-1, in the test with SKOV3, in the test on Tov-21-G, in the test with Tov112D and in the test with astro was “inactive” in each case. In addition, the activity, negative = cell killing is -2.72% in test [1] (setting [6]), -4.22% in test [1] (setting [7]), -2.65% in test [1] (setting [8]) and -22.5% in test [1] (setting [9]).

With `Cc1scc2c1N(C(=O)CN1CCN(C)CC1)c1ccccc1NC2=O`, the Potency result in the test with PA-1, in the test on SKOV3, in the test on Tov-21-G, in the test on Tov112D and with astro was “inactive” each time. Also, the activity, negative = cell killing in test [1] (setting [2]) is -11.6%; in test [1] (setting [3]), 2.13%; in test [1] (setting [4]), -22.7%; in test [1] (setting [5]) it was -12.1%.

Turning to `CCCCOCCOCCOCc1cc2c(cc1CCC)OCO2`, the Potency entry in the test with PA-1, in the test on SKOV3, with Tov-21-G, in the test on Tov112D and in the test on astro was “inactive” each time. For the same compound, the activity, negative = cell killing in test [1] (setting [2]) is -4.83%; in test [1] (setting [3]), 11.7%; in test [1] (setting [5]), -0.263%; in test [1] (at 91.6 µM (top of the series), tumour line B) it was -11.5%; in test [1] (at 91.6 µM (top of the series), tumour line D), -27.9%; in test [1] (at 99.2 µM (top of the series), tumour line C), 13.4%. Besides, the Potency in test [1] (tumour line A) is 31.6 µM (active).

With `CN(C)CCCN1c2ccccc2Sc2ccccc21`, the Potency result in the test with PA-1, in the test with SKOV3, with Tov-21-G and in the test on Tov112D was “inactive” throughout. Also, in test [1] (setting [6]), the activity, negative = cell killing is -19.7%. Further, the figures for the Potency in test [1] (tumour line A) and in test [1] (tumour line D) were 12.6 µM (active) and 10 µM (active), respectively.

Turning to `CC(C(=O)O)c1ccc(CC2CCCC2=O)cc1` (centres undefined), the Potency entry in the test with PA-1, with SKOV3, with Tov-21-G, in the test on Tov112D and with astro was “inactive” throughout. The activity, negative = cell killing is -3.22% in test [1] (setting [2]), 4.21% in test [1] (setting [3]), -18.9% in test [1] (setting [4]) and -19.4% in test [1] (setting [5]).

As to `O=C(CCNNC(=O)c1ccncc1)NCc1ccccc1`, the Potency result with PA-1, in the test with SKOV3, in the test on Tov-21-G, with Tov112D and in the test on astro was “inactive” in each case. Further, the activity, negative = cell killing was -4.66% in test [1] (setting [2]), -5.12% in test [1] (setting [3]), -24.8% in test [1] (setting [4]) and 1.75% in test [1] (setting [5]).

On to `CC(C)[N+](C)(CCOC(=O)C1c2ccccc2Oc2ccccc21)C(C)C`, for which the Potency result in the test on PA-1, in the test on SKOV3, in the test with Tov-21-G, in the test on Tov112D and in the test with astro was “inactive” each time. Also, the activity, negative = cell killing is -4.27% in test [1] (setting [2]), -14.8% in test [1] (setting [3]), -16.6% in test [1] (setting [4]) and -11.5% in test [1] (setting [5]).

Regarding `Cc1cc(C)c(/C=C2\C(=O)Nc3ccccc32)[nH]1`, the Potency result with PA-1, in the test with SKOV3, in the test on Tov-21-G and with Tov112D was “inactive” throughout. Besides, in test [1] (setting [2]), the activity, negative = cell killing was -6.6%. In test [1] (tumour line A), the Potency is 31.6 µM (active).

For the compound `NC/C=C/C(=O)O`, the Potency entry in the test on PA-1, with SKOV3, in the test on Tov-21-G, in the test with Tov112D and in the test on astro was “inactive” in each case. Also, the activity, negative = cell killing in test [1] (setting [2]) is -2.84%; in test [1] (setting [3]) it was -13.4%; in test [1] (setting [4]), -7.07%; in test [1] (setting [5]), -22.1%.

For the compound `Cc1ccc(Cl)c(Nc2ccccc2C(=O)O)c1Cl`, the Potency result in the test with PA-1, in the test with SKOV3, with Tov-21-G and in the test with Tov112D was “inactive” each time. For the same compound, the activity, negative = cell killing was -5.7% in test [1] (setting [2]), -0.35% in test [1] (setting [3]), -28.2% in test [1] (setting [4]) and -24.9% in test [1] (setting [5]).

For `CCN(Cc1ccncc1)C(=O)C(CO)c1ccccc1` (centres undefined), the Potency entry in the test with PA-1, with SKOV3, with Tov-21-G, with Tov112D and with astro was “inactive” each time. Also, the activity, negative = cell killing in test [1] (setting [2]) is -2.8%; in test [1] (setting [3]) it was -5.82%; in test [1] (setting [4]), -16.9%; in test [1] (setting [5]), 1.27%.

On to `CCN(CC)CCNC(=O)c1ccc(NC(C)=O)cc1`, for which the Potency entry with PA-1, in the test on SKOV3, in the test on Tov-21-G, in the test with Tov112D and in the test with astro was “inactive” in each case. The activity, negative = cell killing is -5.4% in test [1] (setting [2]), 7.82% in test [1] (setting [3]), 7.67% in test [1] (setting [4]) and -13.9% in test [1] (setting [5]).

`CCCN(CCC)C(=O)C(CCC(=O)O)NC(=O)c1ccccc1` (centres undefined): the Potency entry in the test with PA-1, in the test on SKOV3, in the test with Tov-21-G, with Tov112D and in the test with astro was “inactive” each time. Further, the activity, negative = cell killing in test [1] (setting [2]) is 1.78%; in test [1] (setting [3]), -1.59%; in test [1] (setting [4]), -28.4%; in test [1] (setting [5]), -13.4%.
